Values joined by “and” are separate entries in the source; they are usually repeats but may differ in a detail not shown here. Identical values can stand only once. Hit rate of the full screen: of about 260,000 compounds, about 1,500 (0.58%) were called active. Another 5% or so got no clear call; they are omitted.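 The calls were made as follows: active = inhibition above a set limit at one or more doses, reproduced on every date tested; inconclusive = results disagree between test dates, or hit never tested in dose response; inactive = the rest.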 A selection follows. Results with a measured potency or affinity are listed apart.
molecular target: Virion infectivity factor (Human immunodeficiency virus type 1 group M subtype B (isolate BH10)) + Virion infectivity factor (Human immunodeficiency virus type 1 group M subtype B (isolate BRU/LAI)) + Virion infectivity factor (Human immunodeficiency virus type 1 group M subtype B (isolate PCV12)) + Virion infectivity factor (Human immunodeficiency virus type 1 group M subtype B (isolate HXB2)) + DNA dC->dU-editing enzyme APOBEC-3G (Homo sapiens) (UniProt P69720+P69721+P69722+P69723+Q9HC16); assay: HIV-1 Vif–A3G interaction blockers – biochemical, TR-FRET, GST-Vif 1-94, biotin-A3G peptide, dose response retest, primary screen (AID 1117319); conditions: TR-FRET GST-Vif / biotin-A3G peptide binding; stronger effect = higher value;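 also: Vif residues 1-94 fused to GST binding biotinylated APOBEC3G peptide 110-148; 0% = full assay without inhibitor and 100% = GST in place of GST-Vif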

inhibition, inactive:
COc1c(C)cc(C(=O)C2CCCN(C(=O)c3cc(C)nc(C)n3)C2)cc1C (centres undefined) -12.6%
CCc1cccc(NC(=O)CN(C)S(=O)(=O)c2cccc3cccnc23)c1 5.83%
COc1cc(O)c(CCO)c2c1C(=O)C[C@@H](C)O2 1.87%
COc1c(O)cc2c(c1O)C(=O)CC(c1ccccc1)O2 (centres undefined) 2.35%
O=C(NCc1cccnc1)c1ccc(CS(=O)(=O)Cc2ccc(Cl)cc2)o1 21.4%
CCc1cccc(NC(=O)C2CCN(S(=O)(=O)c3c(C)noc3C)CC2)c1 -1.11%
Cc1noc(C)c1S(=O)(=O)N1CCC(C(=O)NC2CCN(Cc3ccccc3)CC2)CC1 28.3%
CCCCn1c(SCC(=O)c2ccc(OCC)cc2)nc2cc(S(N)(=O)=O)ccc21 3.73%
CN1CC(=O)N(CC(=O)Nc2ccc(Cl)c(C(F)(F)F)c2)C1=O -5.66%
COc1ccc(NC(=O)CCCCCN2C(=O)CCC2=O)cc1Cl -2.09%
O[C@H]1C[C@H](c2ccccc2)N(CC2CCCCC2)C[C@@H]1n1cc(C2CC2)nn1 -3.24%
Cc1ccccc1N(C(=O)Cn1nnc2ccccc21)C(C(=O)NCc1ccco1)c1ccncc1 (centres undefined) -7.73% and -2.99%
Cc1ccc(C)c(N(C(=O)Cn2nnc3ccccc32)C(C(=O)NCc2ccco2)c2ccncc2)c1 (centres undefined) -2.7%
CC(C)Oc1ccc(N2CC(C(=O)Nc3ccccc3C(=O)NC3CC3)CC2=O)cc1 (centres undefined) -13%
Cc1ccc2[nH]c(=O)c(C3=NN(C(=O)CCC(=O)O)C(c4cccs4)C3)c(-c3ccccc3)c2c1 (centres undefined) 2.41%
COC(=O)C(CC(=O)c1ccc(Cl)cc1)c1ccc(C(C)C)cc1 (centres undefined) 10.5%
O=C(CCCl)N(Cc1nc2ccccc2c(=O)[nH]1)Cc1cccs1 -7.06%
CC(C)NC(=O)N(Cc1ccccc1)Cc1cccs1 -1.49%
CN(CC(=O)Nc1cccc(F)c1)C(=O)c1ccccc1OCCOc1ccccc1 2.96%
O=C(NNC(=O)c1ccccc1C(=O)O)c1cc2ccccc2o1 19%
CC(=O)Nc1ccc(NC(=O)c2ccc(-c3ccc([N+](=O)[O-])cc3)o2)cc1 -7.43%
C=CCNC(=O)c1ccc(-c2ccc([N+](=O)[O-])cc2)o1 16.1%
O=C(NNC(=O)c1cc2ccccc2o1)c1ccc(F)cc1 -2.65%
CC1CCN(c2ccccc2NC(=S)NC(=O)C(C)(C)C)CC1 -4.59%

Reference: PubChem BioAssay AID1117319 (Southern Research Institute, 2015)
